In the supplement of paper PMC3334620:
Whole data set: some 33,000 sequences, median “E-score (-0.5 to 0.5)” near -0.053, cut for the highest 2% near 0.37. The sample holds the highest values, similar sequences and a random draw of the others, so the mix is not that of the screen.

Each sequence was assayed against Hap1 (UniProt P0CE41) (assay: PBM E-score (8-mer binding enrichment) (E-score (-0.5 to 0.5)); higher = stronger / more preferred TF binding). Details: protein concentration: 200 nM; construct: GST-DNA-binding domain.
Method: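 Universal 'all 10-mer' protein binding microarrays (Agilent AMADID 015681) probed with GST-tagged S. cerevisiae TFs (full-length or DBD) made by in vitro transcription/translation (PURExpress), about 100-200 nM. Bound TF was detected with fluorescent anti-GST. Each ungapped 8-mer (which stands for itself and its reverse complement) is scored by the PBM enrichment score (E-score), a modified Wilcoxon-Mann-Whitney statistic from -0.5 to +0.5, computed with the Universal PBM Analysis Suite. Scale: above 0.35 generally sequence-specific binding.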

UniProt P0CE41, sequence (P0CE41 whole entry, the tested form may be a part): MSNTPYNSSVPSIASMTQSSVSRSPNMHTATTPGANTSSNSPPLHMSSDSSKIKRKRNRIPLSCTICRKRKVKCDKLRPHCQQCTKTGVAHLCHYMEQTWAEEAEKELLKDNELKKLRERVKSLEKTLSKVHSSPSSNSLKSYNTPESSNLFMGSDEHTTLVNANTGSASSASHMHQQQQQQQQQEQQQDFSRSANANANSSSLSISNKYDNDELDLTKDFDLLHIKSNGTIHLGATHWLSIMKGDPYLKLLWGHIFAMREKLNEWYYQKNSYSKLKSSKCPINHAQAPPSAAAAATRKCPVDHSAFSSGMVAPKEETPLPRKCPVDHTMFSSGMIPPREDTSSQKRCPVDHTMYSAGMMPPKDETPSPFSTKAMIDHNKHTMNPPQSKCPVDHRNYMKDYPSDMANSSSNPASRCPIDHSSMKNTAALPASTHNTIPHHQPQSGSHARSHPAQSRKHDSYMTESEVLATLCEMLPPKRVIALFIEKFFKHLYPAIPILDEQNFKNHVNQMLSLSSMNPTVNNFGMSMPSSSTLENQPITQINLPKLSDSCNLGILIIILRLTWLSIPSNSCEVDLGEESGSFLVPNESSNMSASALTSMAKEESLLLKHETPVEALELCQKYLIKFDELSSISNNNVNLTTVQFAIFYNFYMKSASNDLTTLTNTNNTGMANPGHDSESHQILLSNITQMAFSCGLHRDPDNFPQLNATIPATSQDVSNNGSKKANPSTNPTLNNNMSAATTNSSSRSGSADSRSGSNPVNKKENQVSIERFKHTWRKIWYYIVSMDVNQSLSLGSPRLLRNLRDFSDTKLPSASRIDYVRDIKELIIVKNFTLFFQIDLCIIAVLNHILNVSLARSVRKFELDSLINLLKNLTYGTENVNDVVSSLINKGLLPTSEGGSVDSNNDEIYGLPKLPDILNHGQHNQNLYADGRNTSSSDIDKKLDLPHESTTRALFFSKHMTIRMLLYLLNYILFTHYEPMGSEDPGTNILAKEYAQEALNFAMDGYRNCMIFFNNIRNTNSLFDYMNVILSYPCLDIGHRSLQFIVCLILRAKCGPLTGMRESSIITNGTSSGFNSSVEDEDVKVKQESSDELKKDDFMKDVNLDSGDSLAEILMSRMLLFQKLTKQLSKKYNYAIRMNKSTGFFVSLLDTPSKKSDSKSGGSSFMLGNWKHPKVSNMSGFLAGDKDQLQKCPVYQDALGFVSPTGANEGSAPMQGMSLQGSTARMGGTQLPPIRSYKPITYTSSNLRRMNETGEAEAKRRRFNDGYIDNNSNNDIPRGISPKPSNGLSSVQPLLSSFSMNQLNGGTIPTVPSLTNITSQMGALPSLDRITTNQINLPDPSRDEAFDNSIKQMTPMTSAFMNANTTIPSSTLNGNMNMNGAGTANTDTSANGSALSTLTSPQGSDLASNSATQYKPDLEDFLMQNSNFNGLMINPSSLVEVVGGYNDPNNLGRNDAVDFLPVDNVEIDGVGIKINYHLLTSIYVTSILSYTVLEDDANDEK

Row | Sequence | PBM E-score
1 | GCCCGATA | 0.423
2 | ATTCCGTG | 0.294
3 | AGGGATTA | -0.136
4 | TAAGGTCA | -0.193
5 | CATGTCCC | -0.054
6 | ATCTCTCC | -0.0103
7 | ACGTACAC | -0.181
8 | CGACCGTA | 0.0335
9 | GCACGGAA | 0.215
10 | AATGGTCA | -0.179
11 | ACCGGCAA | 0.272
12 | CCGGGCAA | 0.322
13 | AACAGGCT | -0.152
14 | CAGAAGCC | -0.0458
15 | ATCAGTGC | -0.212
16 | ATAACGCA | 0.0362
17 | GCGATACC | 0.192
18 | TAGACACA | -0.156
19 | CATCGGTC | 0.278
20 | GGTCCGTA | 0.329
21 | CATCCGCA | 0.224
22 | GCCGATGA | 0.373
23 | ATAAATCC | 0.325
24 | CCGAAACG | 0.377
25 | CTGGAGGC | -0.096

Row | Sequence | PBM E-score
26 | AGGATTTC | 0.0343
27 | AAACTCCT | -0.1
28 | AACCAAGT | -0.152
29 | GAACTGCC | -0.0156
30 | GTCGACAC | -0.156
31 | CGCTCCGA | 0.324
32 | ATTGCCGA | 0.375
33 | GCAGGCTA | -0.169
34 | GCGGAAAA | 0.286
35 | TGGTTAAA | -0.0634
36 | ATCCGAGA | 0.346
37 | ACTTGGTG | -0.25
38 | ACTCGGAT | 0.311
39 | ACCGACAG | 0.289
40 | ACATCCGA | 0.382
41 | CCGAAAGA | 0.319
42 | GGGTCCCA | -0.0688
43 | AAGAACTT | -0.101
44 | GGAGTATA | 0.206
45 | ATCCCGGA | 0.36
46 | GTCGGATA | 0.339
47 | AAACCCTA | -0.136
48 | AGCCCGAA | 0.3
49 | CGAGGGCA | -0.00305
50 | ATGCCTAA | -0.21

Row | Sequence | PBM E-score
51 | AGGCCGAT | 0.327
52 | AGCGTACT | -0.0657
53 | CCTGGTCC | 0.138
54 | AAAACCCG | 0.4
55 | CTGATATC | 0.26
56 | GTACGGTA | 0.0448
57 | GACCGACA | 0.359
58 | ACCGGAAT | 0.36
59 | ATGCGGAA | 0.24
60 | ATTGTCCG | 0.396
61 | GTAACGGA | 0.401
62 | AGAGTTAA | -0.105
63 | AAACTACG | 0.118
64 | AGGGGGAC | -0.213
65 | TCCGGCGA | 0.362
66 | TCGGACCA | 0.381
67 | GGGCCGAA | 0.311
68 | GAAACGTA | -0.151
69 | GTTTCGGA | 0.389
70 | CCGCCGAG | 0.352
71 | ATACCGCA | 0.284
72 | ATACGGAT | 0.204
73 | AAATCCGT | 0.396
74 | ATCGTCCA | -0.0714
75 | AGACTGAT | -0.159

Row | Sequence | PBM E-score
76 | CGACCGAA | 0.378
77 | TCTTTTCA | -0.162
78 | TTGCAAAA | -0.00902
79 | GCTCGGAA | 0.335
80 | ACGGATAG | 0.11
81 | AGCGATAA | 0.284
82 | GGATATCC | 0.236
83 | AACGCGCG | 0.13
84 | GTATCGGA | 0.415
85 | GTCCGGAA | 0.416
86 | CGGTATTA | 0.412
87 | CCCCCCGA | 0.253
88 | CGACCAGA | 0.0439
89 | CCATAGGA | -0.258
90 | GGGGGGTA | 0.047
91 | CAGGTTTA | -0.0176
92 | CATGCAGC | -0.164
93 | ACCTCGCT | 0.0563
94 | AACAAATC | -0.00416
95 | GGCGGTAA | 0.373
96 | GTTCCGCA | 0.209
97 | AAATCCAC | 0.0573
98 | AGGTCCGG | 0.396
99 | ATATCCGA | 0.463
100 | CGCGGCAG | 0.1

Row | Sequence | PBM E-score
101 | AGCCAAGA | -0.26
102 | ACAGGAAT | -0.135
103 | CCGAGCCG | 0.397
104 | GTCCGATA | 0.463
105 | AACGTTGT | -0.162
106 | ACCGCCGG | 0.365
107 | CATCGGAA | 0.297
108 | CGGCTAGC | 0.0611
109 | CTACTAAC | -0.214
110 | ATAACGGG | 0.228
111 | ACCGGATC | 0.296
112 | ACGGAACG | 0.195
113 | CCGGCCAG | 0.351
114 | AGTGGAAG | 0.0152
115 | CGTATCGC | 0.208
116 | CCTAGGGA | -0.112
117 | AATGGTGT | -0.0527
118 | CCGATACC | 0.377
119 | TAGCTTAA | -0.135
120 | GGCACGCC | -0.0738
121 | GATCGGAC | 0.413
122 | CAGTCGAA | -0.204
123 | AGTTCCGA | 0.395
124 | TGTCCGAA | 0.412
125 | GACTCGGC | 0.186

Row | Sequence | PBM E-score
126 | CAGTTCGA | -0.156
127 | CTAACGTC | 0.00466
128 | ATGACCGA | 0.378
129 | CCTCGGAG | 0.394
130 | AGTTGCGC | 0.0784
131 | ATGCACAT | -0.225
132 | AGGGCGTA | -0.137
133 | CCCGGTAC | 0.296
134 | CCGGTCCC | 0.323
135 | AATCCGGG | 0.409
136 | CCATTAGG | -0.215
137 | AAGCGGAG | -0.0297
138 | GGCGAACC | 0.0857
139 | AATTCCGG | 0.451
140 | GCCGGCCC | 0.372
141 | GCCGATAA | 0.449
142 | AACGTCCA | -0.0731
143 | CGGGCTTA | 0.437
144 | CTAACTGC | -0.0433
145 | ATCCGCAT | 0.289
146 | CTACTAGC | 0.0698
147 | AGCGGTAA | 0.247
148 | CGACGTAG | -0.0488
149 | ATTTCCGG | 0.459
150 | CCCGGGAG | 0.299

Row | Sequence | PBM E-score
151 | GTACGATA | -0.189
152 | GCCCGGCA | 0.25
153 | AATTCCTG | -0.0671
154 | ATCGGGGA | 0.386
155 | AATCCCAT | -0.107
156 | ACATCCTG | -0.0661
157 | CATTCCGG | 0.322
158 | ACAATAGG | -0.0571
159 | CATCGCCG | 0.293
160 | ATGTACTA | -0.14
161 | GAGGACGC | -0.0224
162 | ACCCCCGA | 0.371
163 | GGGGCCGA | 0.233
164 | ACTCCGCT | 0.21
165 | AAACGGAG | 0.258
166 | CGGGTTTC | 0.331
167 | CCCCGACG | 0.379
168 | ATCGGAAG | 0.236
169 | ATGGGAGA | -0.315
170 | ACGAGATC | -0.15
171 | CCTGGTGC | -0.0907
172 | GAAGCCGA | 0.308
